Values without a mark were called inactive.
Experiments:
[1] = test system: Pseudomonas aeruginosa PA14 dppA1-A5 penta mutant + pBBR5.DppA1 (PA14_58350); assay: respiration area under curve with compound as sole nitrogen source, 24 h (OmniLog AUC (arbitrary units)); higher = more respiration / better utilisation as nitrogen source, active = 2000 or more
Protocol: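 Biolog Phenotype MicroArray plates PM6-PM8: each di/tripeptide is the sole nitrogen source. Tetrazolium reduction was read in the OmniLog for 24 h at 37°C and summarised as area under the respiration curve (arbitrary units). Values below 2000 count as no respiration. Strain is the SBP penta mutant complemented with DppA1 on a plasmid under its native promoter. Lys/His/Cys peptides are excluded.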

[2] = test system: Pseudomonas aeruginosa PA14 dppBCDF deletion mutant; assay: respiration area under curve with compound as sole nitrogen source, 24 h (OmniLog AUC (arbitrary units)); higher = more respiration / better utilisation as nitrogen source, active = 2000 or more; extreme values may be limits of the assay
Protocol: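 Biolog Phenotype MicroArray plates PM6-PM8: each di/tripeptide is the sole nitrogen source. Tetrazolium reduction was read in the OmniLog every 15 min for 24 h at 37°C and summarised as area under the respiration curve (arbitrary units). Values below 2000 count as no respiration. Strain is the dipeptide ABC transporter deletion mutant.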

[3] = test system: Pseudomonas aeruginosa PA14 wild type; assay: respiration area under curve with compound as sole nitrogen source, 24 h (OmniLog AUC (arbitrary units)); higher = more respiration / better utilisation as nitrogen source, active = 2000 or more
Protocol: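 Biolog Phenotype MicroArray plates PM6-PM8: each di/tripeptide is the sole nitrogen source (IF-0 medium with succinate/ferric citrate and dye mix A). Tetrazolium reduction was read in the OmniLog every 15 min for 24 h at 37°C and summarised as area under the respiration curve (arbitrary units). The paper counts values below 2000 as no respiration and above 8000 as solid respiration. Replicate datasets are averaged.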

Structure (SMILES)	respiration area under curve [1]	respiration area under curve [2]	respiration area under curve [3]
CC(C)C(NC(=O)C1CCCN1)C(=O)O (configuration not stated) (plate: PM8)	5180 (active)	134	–
N[C@@H](CC(=O)O)C(=O)N[C@@H](CCC(=O)O)C(=O)O (plate: PM6)	437	0	–
CC[C@H](C)[C@H](N)C(=O)N[C@@H](C)C(=O)O (plate: PM6)	2520 (active)	88.8	–
NCC(=O)N[C@H](CO)C(=O)O (plate: PM8)	408	0	641
N[C@@H](CO)C(=O)N[C@@H](CC(=O)O)C(=O)O (plate: PM8)	2890 (active)	0	4090 (active)
N[C@@H](CCC(=O)O)C(=O)N[C@@H](Cc1c[nH]c2ccccc12)C(=O)O (plate: PM6)	1820	728	–
N[C@@H](Cc1ccccc1)C(=O)N[C@@H](Cc1ccc(O)cc1)C(=O)O (plate: PM8)	2050 (active)	881	2350 (active)
CC(C)C[C@H](NC(=O)[C@@H](N)CC(C)C)C(=O)O (plate: PM6)	1870	1380	3640 (active)
N[C@@H](CO)C(=O)N[C@@H](Cc1ccc(O)cc1)C(=O)O (plate: PM7)	–	1890	6130 (active)
CSCCC(N)C(=O)NC(CCSC)C(=O)O (configuration not stated) (plate: PM7)	0	0	–
CSCC[C@H](N)C(=O)N1CCC[C@H]1C(=O)O (plate: PM7)	8590 (active)	0	8120 (active)
